Data: PMC5540273 (PLoS ONE, 2017)

Tests used:
Conditions in all cases: concentration: 1 μM, replicates: in singlicate; n = 1
PRP4 = tested on: PRP4
PYK2 = tested on: T1, PYK2
T1 construct: gene PTK2B

QSK = tested on: QSK
RAF1 = tested on: RAF1
RET = tested on: RET
RIOK1 = tested on: RIOK1
RIOK2 = tested on: RIOK2
RIOK3 = tested on: RIOK3
RIPK1 = tested on: RIPK1
RIPK2 = tested on: RIPK2
RIPK4 = tested on: RIPK4
RIPK5 = tested on: RIPK5
ROCK1 = tested on: ROCK1
ROCK2 = tested on: ROCK2
ROS1 = tested on: ROS1
[1] = tested on: RPS6KA4(Kin.Dom.1-N-terminal)
[2] = tested on: RPS6KA4(Kin.Dom.2-C-terminal)
[3] = tested on: RPS6KA5(Kin.Dom.1-N-terminal)
[4] = tested on: RPS6KA5(Kin.Dom.2-C-terminal)
[5] = tested on: T2, RSK1(Kin.Dom.1-N-terminal)
T2 construct: gene RPS6KA1
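Also: KINOMEscan kinase panel screen.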

SMILES | %Inh (PRP4) [%] | %Inh (PYK2) [%] | %Inh (QSK) [%] | %Inh (RAF1) [%] | %Inh (RET) [%] | %Inh (RIOK1) [%] | %Inh (RIOK2) [%] | %Inh (RIOK3) [%] | %Inh (RIPK1) [%] | %Inh (RIPK2) [%] | %Inh (RIPK4) [%] | %Inh (RIPK5) [%] | %Inh (ROCK1) [%] | %Inh (ROCK2) [%] | %Inh (ROS1) [%] | %Inh [1] [%] | %Inh [2] [%] | %Inh [3] [%] | %Inh [4] [%] | %Inh [5] [%]
CNc1nc(-c2ccc3c(N)n[nH]c3c2)cc(N2C[C@@H](C(=O)NC3CCCCC3)OC[C@H]2C)n1 [GSK2375584] | 16 | 15 | 0 | 14 | 4 | 40 | 1 | 35 | 10 | 1 | 11 | 1 | 23 | 26 | 19 | 16 | 0 | 25 | 24 | 11
CC(C)c1ccc(O)cc1Nc1ccnc2ccc(C(F)(F)F)cc12 [GW482059] | 14 | 0 | 0 | 0 | 38 | 29 | 5 | 0 | 3 | 81 | 0 | 0 | 86 | 26 | 0 | 11 | 0 | 23 | 0 | 0
Cc1ccc(NC(=O)Nc2ccc(Cl)cc2)cc1-c1ccc(C(=O)Nc2ccncc2)cc1 [GSK1398472] | 21 | 15 | 1 | 87 | 6 | 31 | 0 | 31 | 0 | 12 | 28 | 6 | 4 | 0 | 0 | 7 | 0 | 17 | 0 | 27
COc1ccc(Nc2nccc(N3CCC(NC(=O)C(C)c4ccc(Cl)cc4)C3)n2)cc1 (stereo not shown) [GSK1379735] | 14 | 0 | 0 | 34 | 2 | 27 | 6 | 17 | 5 | 10 | 4 | 12 | 11 | 4 | 17 | 5 | 0 | 21 | 0 | 31
COc1ccc(Nc2nccc(N3CCC(NC(=O)C(C)c4ccc(Cl)cc4)CC3)n2)cc1 (stereo not shown) [GSK1379812] | 18 | 0 | 0 | 60 | 38 | 24 | 0 | 31 | 22 | 10 | 0 | 0 | 15 | 16 | 40 | 19 | 0 | 3 | 42 | 2
COc1ccc(Nc2nccc(N3CCC(NC(=O)c4cc5ccccc5s4)C3)n2)cc1 (stereo not shown) [GSK1379738] | 57 | 0 | 0 | 11 | 14 | 24 | 0 | 36 | 28 | 0 | 20 | 7 | 8 | 21 | 0 | 15 | 0 | 0 | 0 | 22
O=C(Nc1n[nH]c2nc(-c3cccs3)c(Br)cc12)C1CC1 [SB-735297] | 8 | 16 | 8 | 0 | 0 | 7 | 11 | 0 | 8 | 95.4 | 7 | 3 | 0 | 0 | 6 | 0 | 8 | 10 | 4 | 14
Fc1ccc(-c2nn3cccc(F)c3c2-c2ccncc2)cc1 [GW475620] | 29 | 0 | 0 | 17 | 98 | 30 | 7 | 39 | 0 | 27 | 0 | 50 | 22 | 0 | 0 | 38 | 0 | 33 | 0 | 0
O=c1cc(N2CCOCC2)nc2n(Cc3cccc(Cl)c3Cl)c3ccccc3n12 [GSK2299009] | 0 | 29 | 0 | 10 | 52 | 42 | 17 | 32 | 19 | 32 | 16 | 0 | 10 | 0 | 38 | 24 | 0 | 16 | 2 | 31
COc1cccc(C2=C(Nc3cc(Cl)c(O)c(Cl)c3)C(=O)NC2=O)c1 [SB-390767] | 15 | 0 | 5 | 6 | 16 | 28 | 0 | 0 | 0 | 17 | 13 | 7 | 11 | 11 | 0 | 5 | 0 | 6 | 18 | 0
Cn1cncc1C(=O)NC1CCN(c2ccnc(Nc3ccc(F)cc3)n2)C1 (stereo not shown) [GSK1379717] | 35 | 0 | 0 | 43 | 0 | 24 | 0 | 2 | 2 | 6 | 33 | 20 | 0 | 19 | 0 | 0 | 0 | 0 | 0 | 16
COc1ccc(-c2coc3ccc(-c4nnc(C)o4)cc23)cc1 | 17 | 0 | 0 | 11 | 0 | 0 | 15 | 0 | 0 | 3 | 0 | 0 | 0 | 0 | 0 | 13 | 0 | 4 | 4 | 0
COC(=O)C(Cc1ccccc1)NC(=O)NC1CCN(c2ccnc(Nc3ccc(F)cc3)n2)C1 (stereo not shown) [GSK1379714] | 33 | 28 | 0 | 13 | 21 | 24 | 0 | 34 | 18 | 3 | 0 | 15 | 9 | 20 | 24 | 14 | 0 | 1 | 18 | 6
O=C1NC(=O)C(c2ccc(Cl)cc2)=C1Nc1cccc(Cl)c1 [SB-317651] | 0 | 0 | 1 | 22 | 8 | 40 | 0 | 22 | 0 | 0 | 46 | 0 | 7 | 0 | 0 | 86 | 0 | 1 | 0 | 12
Cc1ccc(NC(=O)Nc2ccccc2F)cc1-c1ccc(C(=O)Nc2ccncc2)cc1 [GSK1398477] | 2 | 0 | 20 | 70 | 21 | 44 | 11 | 6 | 15 | 6 | 30 | 6 | 26 | 0 | 3 | 20 | 0 | 34 | 0 | 23
Cc1nccc(-c2c(-c3ccc(F)cc3)ncn2CCCN2CCOCC2)n1.Cl [SB-282975] | 17 | 21 | 26 | 0 | 6 | 29 | 14 | 27 | 15 | 27 | 33 | 13 | 0 | 0 | 23 | 100 | 15 | 5 | 8 | 0
Cc1ccc(-c2nc(Nc3ccncc3)c3ccccc3n2)s1 [GSK189015] | 0 | 0 | 6 | 12 | 13 | 45 | 26 | 23 | 0 | 10 | 20 | 6 | 0 | 0 | 0 | 18 | 0 | 23 | 0 | 0
O=C(Nc1n[nH]c2nc(-c3ccco3)c(Br)cc12)C1CCN(Cc2ccccc2)C1.O=C(O)[C@H](O)[C@@H](O)C(=O)O (stereo not shown) [SB-742034] | 0 | 6 | 26 | 15 | 2 | 0 | 7 | 0 | 0 | 0 | 17 | 29 | 0 | 0 | 5 | 11 | 12 | 0 | 16 | 17
COc1ccc(Nc2nccc(-c3ccc(NC(=O)c4cc5cc(F)ccc5[nH]4)cc3)n2)cc1 [GSK1229496] | 41 | 0 | 0 | 17 | 0 | 40 | 0 | 53 | 5 | 4 | 0 | 0 | 18 | 10 | 26 | 0 | 0 | 0 | 0 | 13
CNC(=O)c1ccc(C)c(-n2c(C)cc(OCc3ccc(F)cc3F)c(Br)c2=O)c1 | 0 | 0 | 0 | 0 | 0 | 0 | 0 | 0 | 0 | 0 | 0 | 0 | 0 | 0 | 15 | 67 | 0 | 0 | 0 | 0
